Screening results: PubChem BioAssay, National Center for Advancing Translational Sciences (NCATS)
G9a inh – inhibitors of human histone lysine methyltransferase G9a. Q96KQ7. G9a H3K9 monomethylation, AlphaScreen, 2 h. Potency, µM (titrated, usually from 102 µM), for inactives: top-dose activity, negative = inhibition, usual class: inhibitors. 350,000 tested, 8.8% active; further: potency means the concentration at half of the fitted maximal effect; on the % scale 0 is the no-effect control and ±100 the full control effect; nearly all actives have a fitted effect of over 75% in size
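Step 1: enzyme (final 20 nM) with compound, 15 min RT. Step 2: substrate peptide 500 nM and SAM 20 uM, 2 h RT. Step 3: anti-H3K9me1 antibody and AlphaScreen beads, 10 min, then plate read.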
BAZ2B inh – inhibitors of human BAZ2B bromodomain | Q9UIF8 | AlphaScreen BAZ2B-H3K14Ac peptide displacement | Potency, µM (highest dose often 114 µM), without a hit: at the highest dose activity change, negative = inhibition, most hits filed as inhibitors | 360,000 tested, 4.4% active; further: potency means the concentration at half of the fitted maximal effect; on the % scale 0 is the no-effect control and ±100 the full control effect; nearly all actives have a fitted effect of over 60% in size
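AlphaScreen luminescence quantifies BAZ2B engagement of H3K14Ac peptide; the protein and biotinylated peptide are both at 50 nM final, buffer PBS pH 7.4 with 0.01% Tween-20, all steps at room temperature.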
CtBP-E1A blk – blocks the CtBP interaction with E1A; AlphaScreen GST-E1A/His-CtBP binding, 1536-well; stronger effect = lower value; activity change, % (concentration not given with the values); 340,000 tested, 0.49% active; AID 651724; in the data active means activity change below about -65%; inconclusive means mostly about -30% to -63%; further: on the % scale 0 is the no-effect control and ±100 the full control effect
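Steps: dispense buffer (Tris pH 8.0, NaCl 300 mM, TCEP 1 mM, BSA, Tween 20); add 5X protein mix (GST-E1A, His-CtBP, 125 nM each); pin 23 nL compound; 2 h at 37 °C, dark; add 5X beads (50 ug/mL); 1 h; read.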
JMJD2A Tudor – inhibitors of human JMJD2A Tudor domain; Potency, µM (top dose mostly 114 µM), inactives show top-dose activity change, negative = inhibition, most hits filed as inhibitors; AlphaScreen JMJD2A-Tudor / H3K4me3 peptide binding; 390,000 tested, 4.4% active; O75164; further: potency means the concentration at half of the fitted maximal effect; on the % scale 0 is the no-effect control and ±100 the full control effect; nearly all actives have a fitted effect of over 50% in size
Target sequence (O75164 whole entry, looked up, the tested form may be a part): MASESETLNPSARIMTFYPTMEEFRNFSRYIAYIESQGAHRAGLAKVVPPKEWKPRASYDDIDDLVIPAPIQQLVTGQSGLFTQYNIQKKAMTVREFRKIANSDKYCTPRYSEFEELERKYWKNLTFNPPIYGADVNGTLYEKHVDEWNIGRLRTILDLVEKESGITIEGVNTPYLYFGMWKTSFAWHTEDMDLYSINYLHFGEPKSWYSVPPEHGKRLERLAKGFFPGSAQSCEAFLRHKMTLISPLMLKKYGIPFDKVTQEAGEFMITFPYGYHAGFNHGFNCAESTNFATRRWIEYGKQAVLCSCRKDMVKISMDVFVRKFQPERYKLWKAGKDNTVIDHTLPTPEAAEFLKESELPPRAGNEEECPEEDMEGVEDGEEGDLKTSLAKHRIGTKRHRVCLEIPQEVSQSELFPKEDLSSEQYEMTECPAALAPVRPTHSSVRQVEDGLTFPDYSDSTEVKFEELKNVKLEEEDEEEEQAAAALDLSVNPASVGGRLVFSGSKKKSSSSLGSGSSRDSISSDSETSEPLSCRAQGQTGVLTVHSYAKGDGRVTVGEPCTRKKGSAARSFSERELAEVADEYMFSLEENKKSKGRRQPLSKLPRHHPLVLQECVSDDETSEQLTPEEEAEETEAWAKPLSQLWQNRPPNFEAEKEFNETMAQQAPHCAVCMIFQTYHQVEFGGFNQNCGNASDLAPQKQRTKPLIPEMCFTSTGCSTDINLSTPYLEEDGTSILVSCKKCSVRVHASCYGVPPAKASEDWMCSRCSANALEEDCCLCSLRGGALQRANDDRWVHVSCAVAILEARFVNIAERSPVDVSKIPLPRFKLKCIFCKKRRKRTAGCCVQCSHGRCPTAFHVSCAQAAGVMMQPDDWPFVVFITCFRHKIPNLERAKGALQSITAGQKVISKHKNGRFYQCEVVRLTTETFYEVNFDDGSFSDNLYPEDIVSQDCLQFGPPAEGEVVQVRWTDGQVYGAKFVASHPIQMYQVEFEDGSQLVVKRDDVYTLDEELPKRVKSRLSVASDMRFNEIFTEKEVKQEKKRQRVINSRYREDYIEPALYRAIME
Six1-Eya2 blk – inhibitors of human Six1/Eya2 interaction. Q15475+O00167. AlphaScreen GST-Six1/His-Eya2 binding, biochemical; stronger effect = lower value. activity change, % (no concentration beside the values). 360,000 tested, 0.56% active; in the data active means activity change below about -65%; inconclusive means mostly about -30% to -63%; further: on the % scale 0 is the no-effect control and ±100 the full control effect
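Homogeneous AlphaScreen proximity assay pairing GST-Six1 with His-tagged Eya2 (added as 5X mix: 250 nM and 500 nM) in 50 mM Tris pH 8.0, 300 mM NaCl, 1 mM TCEP. Glutathione donor and nickel acceptor beads; 1 h, 37 °C, dark.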
HP1b chromo inh – blocks HP1-beta chromodomain binding to methylated histone tails; AlphaScreen HP1-beta / biotin-H3K9me3 peptide binding; Potency, µM (doses to about 114 µM), for the others: top-dose activity change, negative = inhibition, most hits filed as inhibitors; P83916; 390,000 tested, 0.56% active; further: potency means the concentration at half of the fitted maximal effect; nearly all actives have a fitted effect of over 70% in size
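HP1-beta protein (50 nM final) preincubated 30 min at room temperature with biotinylated H3(1-18)K9me3 peptide (50 nM) in PBS pH 7.4, 0.01% Tween-20, then compound added for 30 min. AlphaScreen streptavidin donor/nickel chelate acceptor beads (10 ug/mL final), 30 min dark, luminescence read.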
Numbers without * were called inactive; ? = inconclusive; . = no result shown; ! = not confirmed by another sample; [ ] = remark or other dose. Hits are enriched below; roughly 10% of the tested compounds scored in any of these assays. Unless noted, the call rests on the fitted dose curve; in most records, active means well fitted inhibition curve with a large enough effect; inconclusive means small, poorly fitted or top-dose-only effect; inactive means no such curve, though single readings can be large or run the other way.

SMILES | G9a inh | BAZ2B inh | CtBP-E1A blk | JMJD2A Tudor | Six1-Eya2 blk | HP1b chromo inh
Cc1cccn2c(=O)c(/C=C(\C#N)c3nc4ccccc4s3)c(Oc3ccc(Br)cc3)nc12 | ? | 2% | . | -15% | . | 49%
Cc1cc(-n2c(C)cc(C(=O)CN3C(=O)NC4(CCCCCC4)C3=O)c2C)no1 | 18%[2.33 µM] | ? | 5 | -21% | -7 | 7%
NC(=NCc1ccc(Cl)cc1Cl)NC(=O)c1nc(Cl)c(N)nc1N | 2%[59 µM] | . | . | . | . | .
CC(=O)c1ccc(S(=O)(=O)N2CCN(C(=O)c3ccc(COc4ccccc4)o3)CC2)cc1 | 50µM* | -3% | 0 | -28% | -8 | 6%
c1ccc(CSc2nnc(SCc3ccccn3)s2)nc1 | -10%[2.33 µM] | 5% | 3 | -6% | 1 | 24%
CC(C)Sc1nc2sc3c(c2c(=O)n1Cc1ccccc1)CCCC3 | 10%[59 µM] | 11% | . | 4% | . | 69%
CCCC(=O)N(C)c1nnc(-c2ccc(OC)cc2)s1 | 45µM* | -3% | . | -4% | 1 | 23%
CCCCCCC(=O)N/N=C/c1ccco1 | 4%[59 µM] | -4% | 5 | -5% | -1 | 31%
O=C(Nc1nc2cc3c(cc2s1)OCCO3)c1ccncc1 | -12% | -38% | 3 | -16% | -5 | -15%
Cc1cccc(C(=O)NNS(=O)(=O)c2ccc(F)cc2)c1O | 4% | -11% | -5 | 2µM* | 11 | 26%
c1ccc(C(c2nnnn2Cc2cccs2)N2CCN(C3CCCC3)CC2)cc1 (stereo not given) | 45µM* | -3% | 5 | -24% | 3 | 16%
COc1cc(CNn2c(C)n[nH]c2=S)cc(Cl)c1OCC(=O)NC(C)(C)C | . | -7% | 0 | 56µM* | -2 | 52%
CN1C(=O)c2ccccc2Sc2ccc(NC(=O)N3CCN(c4ccccc4)CC3)cc21 | 0%[59 µM] | -36% | . | -19% | . | 18%
COc1ccccc1CC(=O)OCC(=O)N1CCN(c2ccc(F)cc2)CC1 | . | . | . | -17% | -3 | 38%
CCn1c(SCC(=O)NCc2ccco2)nc2c(c1=O)SC(C)C2 (stereo not given) | 14µM* | -7% | 0 | -33% | 4 | 5%
COc1ccccc1-c1sc2ccccc2c1-c1ccc2c(c1)OCO2 | 4% | 6% | 0 | 27% | 0 | 50%
CCOC(=O)c1c(NC(=O)c2ccccc2C)sc2c1CCCC2 | 7.9µM* | -1% | . | 85% | . | 66%
CC1CCCN(CCOCCOc2ccc(Cl)cc2Br)C1 (stereo not given) | ? | ? | 32 | 2µM* | 18 | ?
CC(=O)c1ccc(NC2=C(N3CCOCC3)C(=O)c3ccccc3C2=O)cc1 | . | 28µM* | 0 | 40µM* | ? | 28µM*
COC(=O)c1sc(N2C(=O)C(O)=C(C(=O)c3ccc(C)o3)C2c2ccc(OC)c(OC)c2)nc1C (stereo not given) | 32µM* | -21% | 4 | ? | -14 | 17%
COc1ccc(CSCCc2n[nH]c(=S)n2-c2ccccc2)cc1 | ? | ? | -16 | 50µM* | 1 | -3%
Cc1ccc(C2NC(=O)NC3=C2CCc2ccccc23)cc1 (stereo not given) | 10µM* | -16% | -5 | -16% | -1 | 23%
Cc1ccc(N2CCN(C(=O)c3cc(-c4ccc(F)cc4)[nH]c3C)CC2C)cc1 (stereo not given) | ? | 45µM* | -20 | ? | -29 | ?
O=C1CC(N2CCOCC2)C(=O)N1c1cccc(Cl)c1 (stereo not given) | 45µM* | 9% | 2 | -7% | 0 | 56%
CCCCSc1nnc(-c2ccccc2)c2ccccc12 | 38% | 46% | 8 | 60% | 23 | 147%
SMILES | G9a inh | BAZ2B inh | CtBP-E1A blk | JMJD2A Tudor | Six1-Eya2 blk | HP1b chromo inh
COc1ccc(/C=C(/NC(=O)c2ccc(OC)c(OC)c2)C(=O)NCCCn2ccnc2)cc1 | 14% | -11% | -11 | -9% | -2 | 4%
CCOc1ccc(NC(=O)c2c(NCc3ccc(C)o3)sc3c2CCCCC3)cc1 | 5.6µM* | -22% | . | ? | . | 8%
S=C1NC(c2ccccc2)=CC(c2ccccc2)N1 (stereo not given) | 32µM* | ? | 0 | -29% | 2 | 18%
Cc1cc(C)n(-c2nc3cc(Cl)c(Cl)cc3nc2Nc2ccc(F)cc2C)n1 | 1%[59 µM] | 4% | . | 6% | . | 38%
COc1cc(/C=C2\N=C(c3ccccc3)NNC2=O)cc(OC)c1OC | 25µM* | -21% | 6 | -17% | 4 | 28%
CCN1CCN(CC(=O)N/N=C/c2ccc(F)cc2F)CC1 | 2.8µM* | 50µM* | -16 | 2.8µM* | 3 | ?
N#Cc1ccc(C(=O)OCC(=O)N2CCCCCC2)cc1 | 22µM* | 0% | -22 | -10% | 4 | 7%
O=C(Nc1cc(=O)[nH]c2ncnn12)c1ccccc1 | 3%[59 µM] | -30% | -5 | -20% | -10 | 25%
CC1(C)Cc2cccc(OCC(=O)N3CCN(S(=O)(=O)c4ccc(F)cc4)CC3)c2O1 | -7%[2.33 µM] | 3% | -2 | -8% | -3 | 25%
COc1ccc(-c2nc3cnc(Nc4cccc(OC)c4)nc3n(C)c2=O)cc1 | 11%[0.501 µM] | . | . | . | . | .
CN1CCN(S(=O)(=O)c2cccc(C(=O)Oc3ccc(C(C)(C)C)cc3)c2)CC1 | 50µM* | ? | -16 | ? | -11 | -9%
O=C(CCC1CCCC1)Nc1nnc(-c2ccc3c(c2)OCO3)s1 | -11%[59 µM] | -2% | 7 | -6% | -6 | 23%
C[C@H]1CCC(=O)N([C@H](COc2ccccc2)Cc2ccccc2)CC1 | 32µM* | 9% | 7 | 4% | 7 | 76%
Nc1sc(-c2ccccc2)c(Cc2ccccc2)c1C(=O)O | 50µM* | . | 3 | ? | -1 | ?
COc1cc(Cl)c(C)cc1NC(=O)CSCc1nc(-c2ccc(OC)c(OC)c2)no1 | -20%[59 µM] | 0% | . | -17% | . | 41%
O=C(NCc1ccccn1)C(=O)N/N=C/c1ccccc1O | 48%[59 µM] | 40µM* | ? | 25µM* | -73* | 53%
Cc1cccc(N=Nc2c(C)nn(-c3ccccc3)c2N)c1C | 10µM* | 18µM* | ? | 25µM* | ? | ?
Cc1cccc(C)c1OCc1cc(C(=O)N2CCN(Cc3nccn3C)CC2)no1 | -2% | -22%[57.1 µM] | -11 | -7% | -6 | 29%
CC1=C(C#N)C(=O)N(C2CCS(=O)(=O)C2)C(=O)/C1=C\c1ccco1 (stereo not given) | 5µM* | 7.1µM* | . | . | . | .
